Measured values taken from PubChem BioAssay (EPA / NIEHS).
Activity calls are given as the source filed them. Rule for the calls: active = hit-call score of the fitted dose curve at least 0.9, where 1 is the maximum; inactive = score below 0.9.

What was measured:
[1] = ATG_Ets_CIS: Attagene CIS-FACTORIAL HepG2 Assay for human Erythroblast Transformation Specific (ETS) (AID 2282941); details: HepG2 ETS cis-reporter transcription, actives raise or lower the signal
Summary of the method: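 HepG2 cells transfected with multiple cis-regulated reporter units measuring endogenous ETS-driven transcription, 24 h after dosing. Reporter mRNA quantified by RT-PCR with capillary electrophoresis; bidirectional fit relative to DMSO.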

[2] = molecular target: Hepatocyte nuclear factor 3-beta (Homo sapiens) (UniProt Q9Y261); test: ATG_FoxA2_CIS: Attagene CIS-FACTORIAL HepG2 Assay for human Forkhead box A2 (FOXA2) (AID 2282942); details: HepG2 cis-reporter transcription factor activity, 24 h; actives raise or lower the signal
Summary of the method: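 Multiplexed cis-element reporter assay in transiently transfected HepG2. Twenty-four hours post-dosing, RNA was reverse-transcribed, amplified, FAM-labelled, HpaI-digested and separated by CE. Activity gain or loss relative to DMSO.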

[3] = ATG_FoxO_CIS: Attagene CIS-FACTORIAL HepG2 Assay for human Forkhead box O (FoxO) (AID 2282943); details: HepG2 Attagene cis-reporter, FoxO element, mRNA; actives raise or lower the signal
Summary of the method: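 Endogenous transcription factor activity read from multiplexed cis-promoter reporter transcripts in transiently transfected HepG2, 24 h after dosing. Reporter RNA measured via RT-PCR plus capillary electrophoresis of FAM-labeled products; gain or loss relative to DMSO.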

[4] = ATG_GATA_CIS: Attagene CIS-FACTORIAL HepG2 Assay for human GATA Binding Protein (AID 2282944); details: HepG2 GATA cis-element reporter, Attagene multiplex mRNA; actives raise or lower the signal
Summary of the method: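 Transfected cis-reporter HepG2 cells were treated with chemicals for 24 hours. Total RNA was then converted to cDNA, amplified with reporter-specific primers and analysed by fluorescent capillary electrophoresis, using DMSO-treated wells as baseline.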

[5] = ATG_GLI_CIS: Attagene CIS-FACTORIAL HepG2 Assay for human Zinc Finger Protein GLI1 (AID 2282945); details: HepG2, Attagene cis-factorial reporter mRNA, GLI element; actives raise or lower the signal
Summary of the method: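 Bidirectional curve fits relative to DMSO, using reporter mRNA levels from RT-PCR plus capillary electrophoresis. Cells were HepG2 transiently carrying cis-regulated reporter constructs, harvested 24 h after dosing.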

[6] = molecular target: Bile acid receptor (Homo sapiens) (UniProt Q96RI1); test: ATG_IR1_CIS: Attagene CIS-FACTORIAL HepG2 Assay for human Nuclear Receptor Subfamily 1 Group H Member 4 (NR1H4), IR1 submotif (AID 2282946); details: IR1 reporter transcription, actives raise or lower the signal
Summary of the method: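 Cells (human HepG2) carry transiently transfected cis-promoter reporter transcription units. Compounds are incubated 24 h, total RNA is reverse-transcribed and amplified, and labelled fragments are resolved by capillary electrophoresis. Curves use DMSO as baseline.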

[7] = ATG_GRE_CIS: Attagene CIS-FACTORIAL HepG2 Assay for human Glucocorticoid Response Elements (GRE) (AID 2282947); details: HepG2 GRE cis-reporter, Attagene multiplex mRNA; actives raise or lower the signal
Summary of the method: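 Transient MRTU transfection of human HepG2 liver cells; cis-regulated reporters report endogenous factors. 24 h dosing → RNA isolation → RT-PCR → 6-FAM primer extension → HpaI cut → CE fragment analysis. Bidirectional fit, DMSO negative control.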

[8] = ATG_ISRE_CIS: Attagene CIS-FACTORIAL HepG2 Assay for human Interferon Regulatory Factor 1 (IRF1) binding to an Interferon-Stimulated Response Element (ISRE) (AID 2282948); details: HepG2 ISRE cis-reporter (Attagene), mRNA transcription readout; actives raise or lower the signal
Summary of the method: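 Transiently transfected HepG2 cells carrying cis-element reporter units, dosed 24 hours. Reporter mRNA quantified by RT-PCR, fluorescent primer extension, HpaI digestion and capillary electrophoresis. Bidirectional fitting relative to DMSO.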

[9] = ATG_M_32_CIS: Attagene CIS-FACTORIAL HepG2 Assay for M32 Transcription Factor (Internal Marker) (AID 2282949); details: HepG2 Attagene cis-factorial M32 reporter, mRNA; actives raise or lower the signal;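 note: background control marker of the multiplexed CIS panel rather than a real target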
Summary of the method: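 Fluorescent capillary electrophoresis peaks of HpaI-digested, FAM-labelled RT-PCR reporter products give the signal. Source: transiently transfected human liver HepG2 cells, 24 h after chemical dosing; bidirectional fitting against DMSO.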

[10] = molecular target: Hypoxia-inducible factor 1-alpha (Homo sapiens) (UniProt Q16665); test: ATG_HIF1a_CIS: Attagene CIS-FACTORIAL HepG2 Assay for human Hypoxia Inducible Factor 1 (HIF1A) (AID 2282951); details: HepG2 Attagene cis-factorial HIF1a reporter transcription; actives raise or lower the signal
Summary of the method: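 Cis-element reporter constructs were transiently transfected into HepG2 cells, which were treated for 24 h; reporter RNA was reverse-transcribed, amplified, labelled and resolved by capillary electrophoresis.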

[11] = molecular target: Hepatocyte nuclear factor 6 (Homo sapiens) (UniProt Q9UBC0); test: ATG_HNF6_CIS: Attagene CIS-FACTORIAL HepG2 Assay for human Hepatocyte Nuclear Factor 6 (HNF6) (AID 2282952); details: HepG2 Attagene cis-factorial HNF6 reporter transcription; actives raise or lower the signal
Summary of the method: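 Transiently transfected HepG2 cells expressing cis-regulated reporter transcription units were exposed to chemical for 24 h in a 24-well format. Reporter transcript abundance was determined by fluorescence capillary electrophoresis.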

[12] = molecular target: Heat shock factor protein 1 (Homo sapiens) (UniProt Q00613); test: ATG_HSE_CIS: Attagene CIS-FACTORIAL HepG2 Assay for human Heat Shock Transcription Factor 1 (HSE) (AID 2282953); details: HepG2 HSE cis-reporter, Attagene RNA transcription; actives raise or lower the signal
Summary of the method: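 Liver-derived HepG2 cells carry transiently introduced multiple reporter units governed by cis promoters. Reporter RNA measured 24 h post-dose through reverse transcription, PCR amplification, fluorescent labelling and capillary electrophoresis, normalised to DMSO.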

[13] = ATG_MRE_CIS: Attagene CIS-FACTORIAL HepG2 Assay for human Metal Responsive Element (MRE) (AID 2282954); details: HepG2 MRE cis-reporter transcription, Attagene multiplex; actives raise or lower the signal
Summary of the method: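 Transient MRTU transfection of HepG2 (FuGene 6); 24 h dosing; total RNA → oligo(dT) RT, PCR, 6-FAM primer extension, HpaI cut, CE. Bidirectional fit vs DMSO.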

[14] = molecular target: Paired box protein Pax-6 (Homo sapiens) (UniProt P26367); test: ATG_Pax6_CIS: Attagene CIS-FACTORIAL HepG2 Assay for human Paired Box 6 (PAX6) (AID 2282956); details: HepG2 CIS-FACTORIAL PAX6 reporter transcription, RNA readout; actives raise or lower the signal
Summary of the method: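 HepG2 cells transiently transfected with cis-promoter-driven multiplexed reporter units sensing endogenous transcription factor activity; 24 h chemical exposure. Reporter mRNA quantified by RT-PCR, 6-FAM labelling, HpaI digestion and capillary electrophoresis; bidirectional fit versus DMSO baseline.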

[15] = ATG_PXRE_CIS: Attagene CIS-FACTORIAL HepG2 Assay for human Pregnane X Receptor Element (PXRE) (AID 2282957); details: HepG2 Attagene CIS-FACTORIAL PXRE reporter, mRNA; actives raise or lower the signal
Summary of the method: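 Cis-element reporter mRNA in human hepatoma HepG2 cells is measured 24 h post-dosing by RT-PCR, primer-extension labeling and capillary electrophoresis; gain or loss of signal is fitted relative to DMSO.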

[16] = ATG_PPRE_CIS: Attagene CIS-FACTORIAL HepG2 Assay for human Peroxisome Proliferator-activated Response Element (PPRE) (AID 2282958); details: HepG2 PPRE cis-element reporter, Attagene transcription factor profiling; actives raise or lower the signal
Summary of the method: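 DMSO served as negative control and baseline for bidirectional curve fitting. Signal came from PPRE-regulated reporter mRNA in HepG2 cells, measured 24 h post-dosing by RT-PCR, 6-FAM primer extension and capillary electrophoresis.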

[17] = ATG_RORE_CIS: Attagene CIS-FACTORIAL HepG2 Assay for human RAR-related Orphan Receptor Element (RORE) (AID 2282959); details: HepG2 Attagene cis-factorial RORE reporter, mRNA; actives raise or lower the signal
Summary of the method: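 Transfect HepG2 with MRTUs; treat 24 h; extract RNA; RT with oligo(dT); PCR with reporter-specific primers; 6-FAM primer extension; HpaI digest 2 h at 37 C; capillary electrophoresis. Fit vs DMSO, bidirectional.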

[18] = ATG_Sox_CIS: Attagene CIS-FACTORIAL HepG2 Assay for human SRY-box transcription factor (SOX) (AID 2282960); details: HepG2 Attagene cis-factorial SOX reporter, mRNA; actives raise or lower the signal
Summary of the method: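 Fluorescence-labelled cDNA fragments from reporter transcripts, sized by CE, give the signal. Cells: HepG2, transiently transfected with cis-regulated reporter units. Exposure 24 h; DMSO negative control; bidirectional curve fitting.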

[19] = ATG_PBREM_CIS: Attagene CIS-FACTORIAL HepG2 Assay for human Phenobarbital-responsive Enhancer Module (PBREM) (AID 2282955); details: HepG2 PBREM cis-reporter, Attagene multiplexed transcription; actives raise or lower the signal
Summary of the method: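 Multiplexed cis-reporter readout in human hepatoma HepG2 cells; PBREM-regulated transcript quantified after 24 h exposure by fluorescent RT-PCR fragment analysis. Signal changes up or down fitted relative to DMSO.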

[20] = ATG_M_06_CIS: Attagene CIS-FACTORIAL HepG2 Assay for M06 Transcription Factor (Internal Marker) (AID 2282950); details: HepG2 Attagene CIS-FACTORIAL M06 internal marker reporter; actives raise or lower the signal
Summary of the method: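 Cells (HepG2, transiently carrying cis-driven reporter units) receive chemical for 24 h before RNA isolation. Reporter cDNA is PCR-amplified, FAM-labelled by primer extension, HpaI-digested and sized on a capillary analyser.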

Paired box protein Pax-6 (Homo sapiens), sequence (P26367 whole entry, looked up): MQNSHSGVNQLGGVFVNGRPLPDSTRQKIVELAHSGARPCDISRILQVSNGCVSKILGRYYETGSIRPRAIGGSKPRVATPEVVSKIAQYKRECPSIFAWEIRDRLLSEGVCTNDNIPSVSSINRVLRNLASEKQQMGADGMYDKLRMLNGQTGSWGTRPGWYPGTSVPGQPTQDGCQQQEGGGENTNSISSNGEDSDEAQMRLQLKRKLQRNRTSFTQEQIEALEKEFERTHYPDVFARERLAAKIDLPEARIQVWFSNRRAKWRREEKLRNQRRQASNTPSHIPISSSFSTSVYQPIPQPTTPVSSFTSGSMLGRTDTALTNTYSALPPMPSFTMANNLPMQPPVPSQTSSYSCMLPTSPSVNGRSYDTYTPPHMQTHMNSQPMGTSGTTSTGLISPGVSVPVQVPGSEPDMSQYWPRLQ
Hepatocyte nuclear factor 6 (Homo sapiens), sequence (Q9UBC0 whole entry, looked up): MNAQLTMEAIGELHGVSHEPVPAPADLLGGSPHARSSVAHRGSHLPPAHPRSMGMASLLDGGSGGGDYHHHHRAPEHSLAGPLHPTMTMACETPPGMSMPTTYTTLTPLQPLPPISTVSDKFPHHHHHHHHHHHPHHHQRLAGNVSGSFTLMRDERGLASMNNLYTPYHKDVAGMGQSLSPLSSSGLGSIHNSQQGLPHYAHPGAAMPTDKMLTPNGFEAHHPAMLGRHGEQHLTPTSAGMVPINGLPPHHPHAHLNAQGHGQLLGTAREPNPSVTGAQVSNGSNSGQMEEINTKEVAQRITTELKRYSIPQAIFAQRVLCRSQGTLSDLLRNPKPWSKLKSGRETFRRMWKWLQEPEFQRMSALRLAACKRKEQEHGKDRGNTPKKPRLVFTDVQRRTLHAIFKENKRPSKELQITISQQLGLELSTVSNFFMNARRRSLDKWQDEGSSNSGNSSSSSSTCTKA
Hepatocyte nuclear factor 3-beta (Homo sapiens), sequence (Q9Y261 whole entry, looked up): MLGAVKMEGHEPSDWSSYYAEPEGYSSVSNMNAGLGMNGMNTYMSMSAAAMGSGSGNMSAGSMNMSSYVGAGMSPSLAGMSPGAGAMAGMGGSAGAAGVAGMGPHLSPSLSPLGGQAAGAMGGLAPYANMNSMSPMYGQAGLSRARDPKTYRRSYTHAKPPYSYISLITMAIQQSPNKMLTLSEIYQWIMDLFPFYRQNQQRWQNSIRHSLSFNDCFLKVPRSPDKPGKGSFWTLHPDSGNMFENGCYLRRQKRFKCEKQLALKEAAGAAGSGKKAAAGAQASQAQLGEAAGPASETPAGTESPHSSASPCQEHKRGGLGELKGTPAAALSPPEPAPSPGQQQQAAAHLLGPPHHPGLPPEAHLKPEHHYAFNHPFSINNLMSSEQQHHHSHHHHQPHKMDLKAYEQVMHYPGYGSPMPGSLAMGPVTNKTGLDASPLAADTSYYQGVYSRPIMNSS
Bile acid receptor (Homo sapiens), sequence (Q96RI1 whole entry, looked up, the tested form may be a part): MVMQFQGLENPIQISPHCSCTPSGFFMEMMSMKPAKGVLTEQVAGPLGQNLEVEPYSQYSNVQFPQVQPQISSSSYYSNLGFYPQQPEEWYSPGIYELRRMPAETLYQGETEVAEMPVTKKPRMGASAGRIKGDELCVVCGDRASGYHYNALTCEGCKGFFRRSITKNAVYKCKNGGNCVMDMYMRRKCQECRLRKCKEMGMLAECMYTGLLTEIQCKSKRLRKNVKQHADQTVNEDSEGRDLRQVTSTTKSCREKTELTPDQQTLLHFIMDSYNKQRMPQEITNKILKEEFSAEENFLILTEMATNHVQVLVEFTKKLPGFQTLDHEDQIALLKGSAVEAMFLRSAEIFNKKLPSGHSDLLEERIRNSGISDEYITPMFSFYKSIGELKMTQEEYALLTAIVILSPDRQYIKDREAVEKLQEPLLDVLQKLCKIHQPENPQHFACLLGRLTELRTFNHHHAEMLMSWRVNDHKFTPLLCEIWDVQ
Heat shock factor protein 1 (Homo sapiens), sequence (Q00613 whole entry, looked up): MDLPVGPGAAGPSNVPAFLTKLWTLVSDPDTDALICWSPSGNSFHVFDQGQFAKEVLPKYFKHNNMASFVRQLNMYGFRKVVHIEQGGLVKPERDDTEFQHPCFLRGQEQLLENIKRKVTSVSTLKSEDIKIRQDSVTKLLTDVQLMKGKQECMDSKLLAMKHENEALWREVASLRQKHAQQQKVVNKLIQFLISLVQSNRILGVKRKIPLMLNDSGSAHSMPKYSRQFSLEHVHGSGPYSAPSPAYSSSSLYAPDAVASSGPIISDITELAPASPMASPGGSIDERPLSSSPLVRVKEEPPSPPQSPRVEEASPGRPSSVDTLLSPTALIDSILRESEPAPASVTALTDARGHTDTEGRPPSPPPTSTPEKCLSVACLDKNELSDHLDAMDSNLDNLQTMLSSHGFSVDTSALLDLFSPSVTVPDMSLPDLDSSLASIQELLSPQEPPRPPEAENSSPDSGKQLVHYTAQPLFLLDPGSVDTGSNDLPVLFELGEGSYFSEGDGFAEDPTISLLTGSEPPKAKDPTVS
Hypoxia-inducible factor 1-alpha (Homo sapiens), sequence (Q16665 whole entry, looked up): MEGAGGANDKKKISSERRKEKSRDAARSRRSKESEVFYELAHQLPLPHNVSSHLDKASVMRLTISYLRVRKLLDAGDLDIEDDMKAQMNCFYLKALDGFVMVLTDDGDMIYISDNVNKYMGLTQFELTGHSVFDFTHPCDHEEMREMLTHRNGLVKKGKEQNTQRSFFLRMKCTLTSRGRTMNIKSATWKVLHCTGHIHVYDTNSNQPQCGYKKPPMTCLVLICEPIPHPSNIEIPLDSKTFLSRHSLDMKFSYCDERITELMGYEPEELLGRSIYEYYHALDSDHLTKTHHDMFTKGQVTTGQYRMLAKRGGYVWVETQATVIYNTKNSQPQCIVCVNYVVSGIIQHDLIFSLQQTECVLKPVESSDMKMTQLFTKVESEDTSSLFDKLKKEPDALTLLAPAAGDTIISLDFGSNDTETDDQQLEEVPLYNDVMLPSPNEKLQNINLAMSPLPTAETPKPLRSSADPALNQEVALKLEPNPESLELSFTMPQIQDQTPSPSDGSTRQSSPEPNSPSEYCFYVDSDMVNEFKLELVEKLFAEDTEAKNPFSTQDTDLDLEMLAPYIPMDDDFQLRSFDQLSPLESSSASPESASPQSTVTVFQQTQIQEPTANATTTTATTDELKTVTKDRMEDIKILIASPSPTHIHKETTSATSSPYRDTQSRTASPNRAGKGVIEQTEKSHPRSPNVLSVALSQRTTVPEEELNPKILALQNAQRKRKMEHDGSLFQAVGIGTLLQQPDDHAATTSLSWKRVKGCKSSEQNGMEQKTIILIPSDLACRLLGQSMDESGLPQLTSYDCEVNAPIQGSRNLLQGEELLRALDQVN

SMILES: N#CCCO
- outcome [1]: inactive
- outcome [2]: inactive
- outcome [3]: inactive
- outcome [4]: inactive
- outcome [5]: inactive
- outcome [6]: inactive
- outcome [7]: inactive
- outcome [8]: inactive
- outcome [9]: inactive
- outcome [10]: inactive
- outcome [11]: inactive
- outcome [12]: inactive
- outcome [13]: inactive
- outcome [14]: inactive
- outcome [15]: inactive
- outcome [16]: inactive
- outcome [17]: inactive
- outcome [18]: inactive

SMILES: Nc1cccc(Cl)c1
- outcome [1]: inactive
- outcome [2]: inactive
- outcome [3]: inactive
- outcome [4]: inactive
- outcome [5]: inactive
- outcome [6]: inactive
- outcome [8]: inactive
- outcome [9]: inactive
- outcome [10]: inactive
- outcome [11]: inactive
- outcome [13]: inactive
- outcome [19]: inactive
- outcome [14]: inactive
- outcome [15]: inactive
- outcome [16]: inactive
- outcome [18]: inactive

SMILES: [O-][Cl+2]([O-])O
- outcome [1]: inactive
- outcome [2]: inactive
- outcome [3]: inactive
- outcome [4]: inactive
- outcome [5]: inactive
- outcome [6]: inactive
- outcome [8]: inactive
- outcome [9]: inactive
- outcome [20]: inactive
- outcome [10]: inactive
- outcome [11]: inactive
- outcome [12]: inactive
- outcome [13]: inactive
- outcome [19]: inactive
- outcome [14]: inactive
- AC50 [15]: 69 µM (active)
- outcome [18]: inactive

SMILES: CCOP(OCC)OCC
- outcome [1]: inactive
- outcome [2]: inactive
- outcome [3]: inactive
- outcome [4]: inactive
- outcome [5]: inactive
- outcome [6]: inactive
- outcome [8]: inactive
- outcome [9]: inactive
- outcome [20]: inactive
- outcome [10]: inactive
- outcome [11]: inactive
- outcome [12]: inactive
- outcome [13]: inactive
- outcome [19]: inactive
- outcome [14]: inactive
- outcome [15]: inactive
- outcome [18]: inactive
